In PubChem BioAssay (EPA / NIEHS) one finds AC50 and outcome data, which are given here for seven molecules.

Results filed as inconclusive are left out. The source made the active and inactive calls. Rule for the calls, unless noted: active = hit-call score of the fitted dose curve at least 0.9, where 1 is the maximum; inactive = score below 0.9.

Assay [1] in a line: ATG_Oct_MLP_CIS: Attagene CIS-FACTORIAL HepG2 Assay for human Octamer-Binding Transcription Factor (Oct) (AID 2282993). The settings on record: HepG2 Attagene cis-factorial Oct reporter, mRNA; actives raise or lower the signal. The method in brief:
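HepG2, transient MRTU transfection, cis promoter elements; 24 h dosing; RT-PCR/CE fluorescence read-out of reporter mRNA; fit both directions vs DMSO.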

The nature of assay [2]: BSK_3C_TissueFactor: BioMAP Diversity Plus: 3C Assay for Tissue Factor Biomarker Activity (AID 2282997). The settings on record: BioMAP 3C HUVEC, tissue factor biomarker readout; actives raise or lower the signal. The method in brief:
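HUVEC were treated 24 h, then surface tissue factor measured by ELISA and fitted bidirectionally against DMSO. Parallel SRB total-protein staining assessed overt cytotoxicity at the same time point.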

Assay [3] can be described thus: BSK_3C_VCAM1: BioMAP Diversity Plus: 3C Assay for Vascular cell adhesion molecule 1 (VCAM1) Biomarker Activity (AID 2282999). Conditions: BioMAP 3C HUVEC, VCAM1 ELISA, cytokine-stimulated; actives raise or lower the signal. The essentials: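 Human umbilical vein endothelial cells were dosed with compound for 24 h, after which cell-surface VCAM-1 was quantified by ELISA. Bidirectional curve fitting used DMSO as negative control and activity baseline.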

A short description of assay [4]: BSK_4H_Eotaxin3: BioMAP Diversity Plus: 4H Assay for Eotaxin 3 Biomarker Activity (AID 2283000).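 Note: CCL26 protein level quantified by ELISA in parallel with SRB cytotoxicity check.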 Conditions: primary human endothelial cells (HUVEC); actives raise or lower the signal. The essentials:
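Eotaxin-3 (CCL26) levels were measured by ELISA in HUVEC primary cultures 24 h post-dosing. Gain or loss of signal was fitted in both directions, with DMSO serving as baseline and negative control.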

Assay [5] addresses human Peroxisome Proliferator-activated Receptor alpha (PPARa), PPARA (gene 5465) (UniProt Q07869). Nature of the assay: ATG_PPARa_TRANS: Attagene TRANS-FACTORIAL HepG2 Assay for human Peroxisome Proliferator-activated Receptor alpha (PPARa) (AID 2283001; active = hit-call score of the fitted dose curve at least 0.9, where 1 is the maximum). The essentials: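 Gain-of-signal endpoint: reporter mRNA induction relative to DMSO, detected by fluorescent RT-PCR and capillary electrophoresis. HepG2 cells transiently carried GAL4-UAS-driven reporter units plus NR-Gal4 fusion; exposure lasted 24 h.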

Read-out in assay [6]: Intercellular Adhesion Molecule 1 (ICAM1), ICAM1 (gene 3383)
Kind of assay: BSK_3C_ICAM1: BioMAP Diversity Plus: 3C Assay for Intercellular Adhesion Molecule 1 (ICAM1) Biomarker Activity (AID 2283003). Conditions: primary human endothelial cells (HUVEC); actives raise or lower the signal. The method in brief:
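HUVEC primary cells stimulated under 3C conditions; ICAM1 measured by ELISA 24 h after compound dosing. Curves fitted bidirectionally against the DMSO baseline. Overt cytotoxicity checked by SRB staining of parallel cultures.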

For assay [7], the target named is human Retinoic Acid Receptor beta (RARb), RARB (gene 5915) (UniProt P10826). Nature of the assay: ATG_RARb_TRANS: Attagene TRANS-FACTORIAL HepG2 Assay for human Retinoic Acid Receptor beta (AID 2283004; active = hit-call score of the fitted dose curve at least 0.9, where 1 is the maximum). The method in brief: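 HepG2 cells were transiently transfected with GAL4-UAS reporter units that report activity of exogenous chimeric NR-Gal4 proteins, then exposed to compound for 24 h. Reporter mRNA was quantified by RT-PCR with capillary electrophoresis fluorescence, as gain of signal over DMSO.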
human Retinoic Acid Receptor beta (RARb), RARB (gene 5915), sequence (P10826 whole entry, looked up, the tested form may be a part): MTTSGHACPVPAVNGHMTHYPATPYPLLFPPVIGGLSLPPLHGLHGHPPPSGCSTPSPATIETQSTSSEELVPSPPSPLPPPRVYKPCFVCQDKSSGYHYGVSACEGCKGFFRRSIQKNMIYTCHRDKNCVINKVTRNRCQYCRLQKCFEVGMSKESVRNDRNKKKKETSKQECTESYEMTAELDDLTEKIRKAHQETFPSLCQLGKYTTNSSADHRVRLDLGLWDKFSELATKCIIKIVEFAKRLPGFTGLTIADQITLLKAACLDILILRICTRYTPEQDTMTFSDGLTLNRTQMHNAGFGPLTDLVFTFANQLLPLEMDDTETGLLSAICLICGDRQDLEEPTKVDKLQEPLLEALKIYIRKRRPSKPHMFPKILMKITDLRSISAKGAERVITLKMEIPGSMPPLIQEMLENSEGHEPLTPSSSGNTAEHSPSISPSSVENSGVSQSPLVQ

The nature of assay [8]: BSK_3C_Proliferation: Cell Proliferation Assessment in the BioMAP Diversity Plus: 3C Assay (AID 2283006). Conditions: primary human endothelial cells (HUVEC). The essentials:
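Subconfluent HUVEC (3C system) cultured with chemical; relative cell number read at 48 h by sulforhodamine B total-protein staining (0.1% SRB after 10% TCA fixation, 560 nm). Bidirectional fit relative to DMSO.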

For assay [9], the target named is Peroxisome proliferator-activated receptor gamma (Homo sapiens) (UniProt P37231). Kind of assay: ATG_PPARg_TRANS: Attagene TRANS-FACTORIAL HepG2 Assay for human Peroxisome Proliferator-activated Receptor-gamma (PPARg) (AID 2283007; active = hit-call score of the fitted dose curve at least 0.9, where 1 is the maximum). The method in brief:
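Twenty-four hours after chemical dosing of transiently transfected HepG2 cells, isolated RNA was converted to cDNA, reporter sequences amplified and 6-FAM-labelled, then HpaI-digested and analysed by capillary electrophoresis. Signal increase against DMSO was fitted.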

Assay [10] has as its target human RAR-related Orphan Receptor beta (RORb), RORB (gene 6096) (UniProt Q92753). Nature of the assay: ATG_RORb_TRANS: Attagene TRANS-FACTORIAL HepG2 Assay for human RAR-related Orphan Receptor beta (RORb) (AID 2283010; active = hit-call score of the fitted dose curve at least 0.9, where 1 is the maximum). The method in brief:
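HepG2 cells transiently transfected with GAL4-UAS reporter units expressing chimeric NR-Gal4 protein; reporter mRNA measured 24 h after dosing by RT-PCR, 6-FAM labelling and capillary electrophoresis. Gain-of-signal fitted relative to DMSO baseline.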

Assay [11] deals with human RAR-related Orphan Receptor gamma (RORg), RORC (gene 6097) (UniProt P51449). Kind of assay: ATG_RORg_TRANS: Attagene TRANS-FACTORIAL HepG2 Assay for human RAR-related Orphan Receptor gamma (RORg) (AID 2283011; active = hit-call score of the fitted dose curve at least 0.9, where 1 is the maximum). The essentials:
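HepG2 cells transiently transfected with GAL4-UAS reporter units and chimeric RORg-Gal4 construct; after 24 h chemical exposure, reporter mRNA measured by RT-PCR with fluorescent capillary electrophoresis, gain of signal fitted against DMSO.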

The target of assay [12] is Retinoic acid receptor RXR-alpha (Homo sapiens) (UniProt P19793). Kind of assay: ATG_RXRa_TRANS: Attagene TRANS-FACTORIAL HepG2 Assay for human Retinoid X Receptor alpha (RXRa) (AID 2283012; active = hit-call score of the fitted dose curve at least 0.9, where 1 is the maximum). The method in brief:
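HepG2 cells transiently transfected with GAL4-UAS reporter units and chimeric RXRa-Gal4 protein, treated 24 h. Reporter mRNA measured by RT-PCR, fluorescent labelling, HpaI digestion and capillary electrophoresis. Induction fitted against DMSO.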

Assay [13] concerns the target human Retinoid X Receptor beta (RXRb), RXRB (gene 6257) (UniProt P28702). Kind of assay: ATG_RXRb_TRANS: Attagene TRANS-FACTORIAL HepG2 Assay for human Retinoid X Receptor beta (RXRb) (AID 2283013; active = hit-call score of the fitted dose curve at least 0.9, where 1 is the maximum). The essentials: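 HepG2 cells were transiently transfected with multiplexed GAL4-UAS reporters and a chimeric RXRb-Gal4 construct, then exposed for 24 h. Reporter mRNA was quantified by RT-PCR, FAM labeling, HpaI digestion and capillary electrophoresis; gain of signal was scored against DMSO.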

Assay [14] deals with human Thyroid Receptor alpha (THRa1), THRA (gene 7067) (UniProt P10827). Nature of the assay: ATG_THRa1_TRANS: Attagene TRANS-FACTORIAL HepG2 Assay for human Thyroid Receptor alpha (THRa1) (AID 2283014; active = hit-call score of the fitted dose curve at least 0.9, where 1 is the maximum). The method in brief:
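HepG2 cells transiently transfected with chimeric NR-Gal4 and GAL4-UAS reporter units, dosed 24 h. Reporter mRNA quantified by RT-PCR, fluorescent labeling, HpaI digestion and capillary electrophoresis; gain-of-signal fit versus DMSO.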

Read-out in assay [15]: Interleukin-1 alpha (IL1a), IL1A (gene 3552)
Kind of assay: BSK_BE3C_IL1a: BioMAP Diversity Plus: BE3C Assay for Interleukin-1 alpha (IL1a) Biomarker Activity (AID 2283016). Conditions: primary human bronchial epithelial cells; actives raise or lower the signal. The essentials:
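Human primary bronchial epithelial cells, 24 h chemical exposure; IL-1a quantified by ELISA, fitted bidirectionally against DMSO. Cytotoxicity assessed in parallel by SRB total-protein staining at the time of measurement.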

A short description of assay [16]: BSK_3C_uPAR: BioMAP Diversity Plus: 3C Assay for Urokinase-type plasminogen activator receptor (uPAR) Biomarker Activity (AID 2282998). The settings on record: BioMAP 3C HUVEC, uPAR biomarker ELISA; actives raise or lower the signal. The essentials:
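A multiplexed primary-cell system built on human umbilical vein endothelium was used, with chemical present for 24 h before reading. Cell-surface uPAR was detected by ELISA; signal change in either direction counted against DMSO.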

Read-out in assay [17]: E-selectin (Homo sapiens) (UniProt P16581)
Nature of the assay: BSK_3C_Eselectin: BioMAP Diversity Plus: 3C Assay for Eselectin Biomarker Activity (AID 2283015).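 Note: cell surface E-selectin protein quantified by ELISA 24 h after dosing.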 The settings on record: primary human endothelial cells (HUVEC); actives raise or lower the signal. The method in brief: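 Primary human umbilical vein endothelial cells (3C system), read 24 h after compound addition; E-selectin measured by ELISA. Bidirectional curve fitting against DMSO baseline; cytotoxicity by parallel SRB total-protein staining.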

Assay [18] deals with Nuclear receptor subfamily 1 group I member 2 (Homo sapiens) (UniProt O75469). Kind of assay: ATG_PXR_TRANS: Attagene TRANS-FACTORIAL HepG2 Assay for human Pregnane X Receptor (PXR) (AID 2283008; active = hit-call score of the fitted dose curve at least 0.9, where 1 is the maximum). The essentials:
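Read-out is fluorescence of labelled reporter cDNA fragments separated by capillary electrophoresis after RT-PCR and HpaI digestion. Source: HepG2 cells carrying PXR-GAL4/UAS reporter constructs, treated 24 h; activity fitted upward relative to DMSO.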

human Thyroid Receptor alpha (THRa1), THRA (gene 7067), sequence (P10827 whole entry, looked up, the tested form may be a part): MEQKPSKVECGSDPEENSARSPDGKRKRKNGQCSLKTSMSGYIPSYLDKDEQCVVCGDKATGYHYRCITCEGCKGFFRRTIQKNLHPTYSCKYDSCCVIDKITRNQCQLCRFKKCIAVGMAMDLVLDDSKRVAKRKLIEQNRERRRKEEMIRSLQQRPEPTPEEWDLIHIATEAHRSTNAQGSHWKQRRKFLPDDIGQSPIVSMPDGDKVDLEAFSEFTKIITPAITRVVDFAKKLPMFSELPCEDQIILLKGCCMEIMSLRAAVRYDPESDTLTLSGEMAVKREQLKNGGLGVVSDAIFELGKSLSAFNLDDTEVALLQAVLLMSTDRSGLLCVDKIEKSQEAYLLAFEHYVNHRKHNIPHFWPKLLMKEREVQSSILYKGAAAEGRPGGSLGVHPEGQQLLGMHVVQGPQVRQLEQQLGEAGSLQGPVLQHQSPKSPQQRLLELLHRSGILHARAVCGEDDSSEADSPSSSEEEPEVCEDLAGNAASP
Retinoic acid receptor RXR-alpha (Homo sapiens), sequence (P19793 whole entry, looked up, the tested form may be a part): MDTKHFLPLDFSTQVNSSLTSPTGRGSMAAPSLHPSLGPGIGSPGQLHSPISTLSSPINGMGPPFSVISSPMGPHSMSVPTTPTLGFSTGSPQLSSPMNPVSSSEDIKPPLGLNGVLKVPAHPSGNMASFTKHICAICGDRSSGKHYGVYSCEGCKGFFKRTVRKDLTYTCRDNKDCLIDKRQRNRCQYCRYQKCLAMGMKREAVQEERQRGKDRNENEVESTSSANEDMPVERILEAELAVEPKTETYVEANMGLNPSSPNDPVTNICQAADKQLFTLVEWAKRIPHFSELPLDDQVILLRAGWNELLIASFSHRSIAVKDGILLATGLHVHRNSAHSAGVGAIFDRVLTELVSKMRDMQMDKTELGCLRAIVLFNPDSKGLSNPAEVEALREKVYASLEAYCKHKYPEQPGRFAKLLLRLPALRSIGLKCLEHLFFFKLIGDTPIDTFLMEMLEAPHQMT
human Retinoid X Receptor beta (RXRb), RXRB (gene 6257), sequence (P28702 whole entry, looked up, the tested form may be a part): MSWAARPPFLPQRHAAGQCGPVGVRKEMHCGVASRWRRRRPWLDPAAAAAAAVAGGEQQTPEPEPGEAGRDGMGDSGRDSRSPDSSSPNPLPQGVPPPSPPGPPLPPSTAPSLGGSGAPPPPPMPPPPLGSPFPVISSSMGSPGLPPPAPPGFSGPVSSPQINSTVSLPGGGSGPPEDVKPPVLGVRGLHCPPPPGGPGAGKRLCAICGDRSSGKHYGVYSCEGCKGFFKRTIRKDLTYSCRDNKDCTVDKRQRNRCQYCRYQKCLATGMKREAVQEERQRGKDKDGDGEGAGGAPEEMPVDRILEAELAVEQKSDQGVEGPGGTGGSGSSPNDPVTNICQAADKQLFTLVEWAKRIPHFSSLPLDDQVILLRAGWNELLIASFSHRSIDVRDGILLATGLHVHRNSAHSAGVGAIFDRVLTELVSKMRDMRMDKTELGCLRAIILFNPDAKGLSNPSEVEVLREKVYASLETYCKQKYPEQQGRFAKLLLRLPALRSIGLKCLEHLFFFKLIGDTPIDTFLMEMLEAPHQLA
E-selectin (Homo sapiens), sequence (P16581 whole entry, looked up): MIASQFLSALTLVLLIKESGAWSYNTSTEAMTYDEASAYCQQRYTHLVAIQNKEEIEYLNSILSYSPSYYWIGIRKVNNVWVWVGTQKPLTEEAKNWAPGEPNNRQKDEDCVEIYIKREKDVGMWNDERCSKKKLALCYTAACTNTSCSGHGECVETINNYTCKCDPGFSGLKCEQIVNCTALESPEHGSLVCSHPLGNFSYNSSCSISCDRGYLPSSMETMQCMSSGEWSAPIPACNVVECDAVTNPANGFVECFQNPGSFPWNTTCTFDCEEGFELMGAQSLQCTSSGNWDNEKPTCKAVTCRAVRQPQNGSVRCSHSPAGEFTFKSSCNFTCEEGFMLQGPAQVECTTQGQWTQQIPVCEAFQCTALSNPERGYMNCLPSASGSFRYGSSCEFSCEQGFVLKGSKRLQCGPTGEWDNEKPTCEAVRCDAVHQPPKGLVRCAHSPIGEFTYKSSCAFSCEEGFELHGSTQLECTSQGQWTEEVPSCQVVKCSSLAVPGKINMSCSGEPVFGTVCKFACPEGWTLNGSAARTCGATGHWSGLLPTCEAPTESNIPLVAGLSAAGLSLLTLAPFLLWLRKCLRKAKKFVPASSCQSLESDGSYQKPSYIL
human RAR-related Orphan Receptor beta (RORb), RORB (gene 6096), sequence (Q92753 whole entry, looked up, the tested form may be a part): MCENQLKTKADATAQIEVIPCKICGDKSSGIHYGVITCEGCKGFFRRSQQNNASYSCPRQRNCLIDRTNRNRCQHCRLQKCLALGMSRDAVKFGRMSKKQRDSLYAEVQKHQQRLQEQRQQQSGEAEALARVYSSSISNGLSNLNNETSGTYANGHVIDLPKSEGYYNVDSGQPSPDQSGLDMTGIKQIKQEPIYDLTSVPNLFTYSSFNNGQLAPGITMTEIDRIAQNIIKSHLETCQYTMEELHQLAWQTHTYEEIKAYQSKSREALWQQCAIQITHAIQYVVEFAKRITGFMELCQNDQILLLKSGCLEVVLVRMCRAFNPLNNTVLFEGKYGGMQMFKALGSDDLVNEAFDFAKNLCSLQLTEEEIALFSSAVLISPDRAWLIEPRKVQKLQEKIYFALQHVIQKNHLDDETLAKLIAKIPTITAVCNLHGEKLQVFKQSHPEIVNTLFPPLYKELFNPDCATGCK
human Peroxisome Proliferator-activated Receptor alpha (PPARa), PPARA (gene 5465), sequence (Q07869 whole entry, looked up, the tested form may be a part): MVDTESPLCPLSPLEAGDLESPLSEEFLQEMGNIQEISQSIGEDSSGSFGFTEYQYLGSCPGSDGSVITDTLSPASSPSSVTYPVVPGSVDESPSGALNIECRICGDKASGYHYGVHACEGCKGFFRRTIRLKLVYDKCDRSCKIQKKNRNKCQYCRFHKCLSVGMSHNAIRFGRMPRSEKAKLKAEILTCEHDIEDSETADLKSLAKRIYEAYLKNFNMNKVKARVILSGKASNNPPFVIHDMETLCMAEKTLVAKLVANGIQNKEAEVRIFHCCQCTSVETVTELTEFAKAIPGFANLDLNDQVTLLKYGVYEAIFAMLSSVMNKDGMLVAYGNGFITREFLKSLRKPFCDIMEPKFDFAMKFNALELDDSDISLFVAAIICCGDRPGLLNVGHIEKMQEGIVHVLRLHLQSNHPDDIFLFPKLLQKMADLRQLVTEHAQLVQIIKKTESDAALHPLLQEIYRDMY
Peroxisome proliferator-activated receptor gamma (Homo sapiens), sequence (P37231 whole entry, looked up): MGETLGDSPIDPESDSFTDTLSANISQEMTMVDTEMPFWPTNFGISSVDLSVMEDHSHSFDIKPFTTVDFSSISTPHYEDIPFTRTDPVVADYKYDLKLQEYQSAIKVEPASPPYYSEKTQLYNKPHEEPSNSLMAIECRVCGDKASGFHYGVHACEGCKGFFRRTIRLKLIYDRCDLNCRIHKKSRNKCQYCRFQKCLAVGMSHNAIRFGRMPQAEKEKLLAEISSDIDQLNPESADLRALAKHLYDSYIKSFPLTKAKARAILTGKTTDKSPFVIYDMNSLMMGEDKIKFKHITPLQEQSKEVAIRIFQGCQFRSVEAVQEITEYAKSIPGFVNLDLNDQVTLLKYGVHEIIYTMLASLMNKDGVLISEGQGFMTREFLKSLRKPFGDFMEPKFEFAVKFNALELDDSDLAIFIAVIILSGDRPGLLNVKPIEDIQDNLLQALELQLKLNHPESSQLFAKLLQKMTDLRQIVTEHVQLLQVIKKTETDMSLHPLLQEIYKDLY
human RAR-related Orphan Receptor gamma (RORg), RORC (gene 6097), sequence (P51449 whole entry, looked up, the tested form may be a part): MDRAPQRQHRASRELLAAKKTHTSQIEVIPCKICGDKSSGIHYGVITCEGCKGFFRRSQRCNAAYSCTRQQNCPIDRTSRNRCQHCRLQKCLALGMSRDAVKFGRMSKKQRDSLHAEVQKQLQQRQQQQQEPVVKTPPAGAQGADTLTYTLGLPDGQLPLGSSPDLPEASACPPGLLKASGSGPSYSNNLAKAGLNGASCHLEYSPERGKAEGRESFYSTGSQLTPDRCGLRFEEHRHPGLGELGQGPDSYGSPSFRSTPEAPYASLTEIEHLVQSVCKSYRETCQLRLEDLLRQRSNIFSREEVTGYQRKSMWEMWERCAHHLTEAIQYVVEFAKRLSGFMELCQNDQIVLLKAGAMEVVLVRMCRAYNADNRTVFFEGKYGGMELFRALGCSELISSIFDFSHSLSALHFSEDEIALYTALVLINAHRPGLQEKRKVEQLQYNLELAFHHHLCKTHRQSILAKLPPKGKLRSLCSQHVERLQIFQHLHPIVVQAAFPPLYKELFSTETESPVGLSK
Nuclear receptor subfamily 1 group I member 2 (Homo sapiens), sequence (O75469 whole entry, looked up, the tested form may be a part): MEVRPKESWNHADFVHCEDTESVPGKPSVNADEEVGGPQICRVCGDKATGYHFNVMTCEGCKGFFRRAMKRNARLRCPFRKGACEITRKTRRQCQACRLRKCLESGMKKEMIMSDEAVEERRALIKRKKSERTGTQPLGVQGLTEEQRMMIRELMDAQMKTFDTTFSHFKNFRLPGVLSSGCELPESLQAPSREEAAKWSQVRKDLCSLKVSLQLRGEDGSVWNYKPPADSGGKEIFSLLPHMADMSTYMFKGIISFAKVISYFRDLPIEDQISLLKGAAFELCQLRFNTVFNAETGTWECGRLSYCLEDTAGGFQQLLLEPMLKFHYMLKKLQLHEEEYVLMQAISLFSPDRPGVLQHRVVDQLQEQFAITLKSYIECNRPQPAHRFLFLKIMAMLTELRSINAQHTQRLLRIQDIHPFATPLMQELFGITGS

As to `Nc1nc(=S)c2[nH]cnc2[nH]1`, the AC50 in assay [1] was 35.5 µM (active). In addition, the result in assay [2], in assay [3], in assay [4], in assay [5], in assay [6] and in assay [7] was inactive. For the same molecule, the result in assay [8], in assay [9], in assay [10], in [11], in [12] and in assay [13] was inactive. In addition, the molecule was called inactive in [14] and in [15].
For the molecule `CCCC(=O)O`, the result in assay [1], in assay [2], in assay [16], in assay [3], in assay [4] and in [6] was inactive. Also, the result in [8], in [11], in [17] and in [15] was inactive.
Turning to `CC(=O)CC(c1ccccc1)c1c(O)c2ccccc2oc1=O` (stereo not drawn), the molecule was classed as inactive in assay [1], in assay [2], in assay [3], in assay [4], in assay [5] and in assay [6]. For the same molecule, the result in assay [8], in assay [10], in assay [11], in assay [12], in [17] and in [15] was inactive.
Consider `CC(C)c1cccc(C(C)C)c1`, for which the outcome in assay [1], in assay [2], in [3], in assay [4], in [6] and in assay [7] was inactive. In addition, the result in assay [8], in assay [12] and in [15] was inactive. The AC50 in [13] is 100 µM (active).
In the case of `O=C1CCCCC1`, the outcome in assay [1], in assay [2], in assay [3], in assay [4], in assay [5] and in assay [6] was inactive. In addition, the outcome in assay [8], in [9], in [11], in assay [12], in [13] and in [17] was inactive. The result in assay [15] was inactive. In assay [14], the AC50 was 48.4 µM (active).
Consider `Cc1occc(=O)c1O`, for which the molecule was classed as inactive in assay [1], in assay [2], in [16], in [3], in [4] and in assay [5]. The outcome in assay [6], in [8], in assay [9], in [10], in assay [17] and in assay [15] was inactive.
Regarding `NC1CCCCC1`, the call in assay [1], in assay [2], in assay [16], in assay [3], in [4] and in assay [5] was inactive. Also, the outcome in assay [6], in assay [8], in assay [18], in [10], in assay [11] and in [13] was inactive. The molecule was called inactive in [14], in assay [17] and in assay [15].
